This is a sample that favours compounds with a hit; in the whole collection about 10% have one here.
HEK293 tox = kills HEK 293 cells; HEK 293 viability, ATP luminescence (CellTiter-Glo), 48-72 h; Potency, µM (doses to about 115 µM), actives largely listed as inhibitors; 94,000 tested, 6.6% active; AID 1345083; note: nearly all actives have a fitted effect of over 60% in size
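CellTiter-Glo luminescence (cellular ATP) was read after 48 or 72 hr of compound exposure at 37 degree Celsius. Cells were HEK 293 plated at 250 cells/well.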
GPT2 inhibitor = blocks human glutamate pyruvate transaminase 2; AID 1671188; Potency, µM (series often up to 57.7 µM), usual class: inhibitors; 100,000 tested, 0.25% active; Recombinant GPT2, coupled pyruvate oxidase/HRP Amplex Red fluorescence; Q8TD30; note: nearly all actives have a fitted effect of over 60% in size
Target sequence (Q8TD30 whole entry, looked up): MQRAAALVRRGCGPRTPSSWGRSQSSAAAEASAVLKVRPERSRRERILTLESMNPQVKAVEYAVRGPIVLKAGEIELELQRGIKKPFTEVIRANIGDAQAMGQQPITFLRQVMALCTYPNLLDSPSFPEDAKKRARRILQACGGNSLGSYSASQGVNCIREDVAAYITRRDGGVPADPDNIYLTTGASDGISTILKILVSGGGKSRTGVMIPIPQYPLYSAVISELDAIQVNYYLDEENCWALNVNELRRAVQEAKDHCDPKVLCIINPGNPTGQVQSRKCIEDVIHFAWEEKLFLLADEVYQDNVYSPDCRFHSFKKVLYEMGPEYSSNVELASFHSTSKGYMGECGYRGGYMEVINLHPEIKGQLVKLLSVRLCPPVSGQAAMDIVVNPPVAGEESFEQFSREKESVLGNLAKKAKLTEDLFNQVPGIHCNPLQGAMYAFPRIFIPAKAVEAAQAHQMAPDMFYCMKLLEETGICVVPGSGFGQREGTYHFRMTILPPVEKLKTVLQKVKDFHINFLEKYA
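GPT2 10ng/uL, a-KG 250uM, L-Ala 2mM, HEPES pH7.5 + 0.0001% Tween; 30 min RT. Then Amplex mix (PO/HRP/ThPP), 30 min RT dark, fluorescence. AOA 50uM used as positive control.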
FLuc inh = inhibitors of firefly (Photinus pyralis) luciferase. purified P. pyralis luciferase, luminescence, biochemical. Potency, µM (top dose mostly 115 µM), most hits filed as inhibitors. 76,000 tested, 2.5% active; note: nearly all actives have a fitted effect of over 65% in size
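Cell-free enzyme assay, 10nM P. pyralis luciferase, luciferin and ATP each at 10uM. Inhibition profiled over a 6-point titration, read as luminescence.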
NPR1 antag = human Npr1 receptor antagonism; P16066; HEK293 hNpr1 GloSensor cGMP, ANP-stimulated luminescence; Potency, µM (highest dose often 46.3 µM), actives largely listed as inhibitors; 76,000 tested, 1.6% active; AID 1347048; calls by dose curve; note: nearly all actives have a fitted effect of over 60% in size
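HEK293 cells stably expressing human Npr1 and cGMP GloSensor pGS-40F, loaded 2 h with 2% GloSensor reagent, given compound 30 min at room temperature. Luminescence read before and 20 min after 0.1 nM hNppA.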
3T3 cytotox = NIH 3T3 cell cytotoxicity; AID 1345082; NIH 3T3 viability, CellTiter-Glo ATP luminescence, 48-72 h; Potency, µM (titrated, usually from 96.7 µM), usual class: inhibitors; 94,000 tested, 4.3% active; note: nearly all actives have a fitted effect of over 55% in size
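Luminescent ATP readout (CellTiter-Glo, 10 min RT) after 48 or 72 hr compound exposure of NIH 3T3 cells seeded at 400 cells/well in 1536-well format; quantitative HTS.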
Each line names hits and unclear results; the compound was inactive in the other large screens. Unless noted, calls come from the whole dose curve; as a rule, active = well fitted curve in the direction sought with a large enough effect; inconclusive = small, poorly fitted or top-dose-only effect, or another doubt; inactive = no such curve, though single readings can be large; an effect the other way counts as inactive or inconclusive.

CCCCCN(CCC(=O)NCCC(C)C)C(=O)c1cc(C)oc1C	HEK293 tox 28µM, GPT2 inhibitor inconclusive, 3T3 cytotox inconclusive
COc1ccc(C(=O)N2CCN(c3nccc(Nc4ccccc4F)n3)CC2)cc1	HEK293 tox inconclusive, 3T3 cytotox inconclusive (no result: FLuc inh, NPR1 antag)
COc1ccc(-c2ccnc(N[C@H]3CO[C@H]4[C@@H]3OC[C@@H]4NC(=O)Nc3cccc(C(F)(F)F)c3)n2)cc1	HEK293 tox 39.8µM, 3T3 cytotox 39.8µM
O=C(N[C@@H]1CN(Cc2ccccn2)CCC[C@H]1O)c1ccc(OCc2ccccc2)cc1	HEK293 tox 89.1µM, GPT2 inhibitor inconclusive, 3T3 cytotox inconclusive
COCCNC(=O)C1(C)CCCc2cnc(Nc3ccccc3)nc21 (centres undefined)	HEK293 tox inconclusive, 3T3 cytotox inconclusive
O=C(NCCc1ccc(Cl)cc1)C1CCCN1c1nc2ncccc2o1 (centres undefined)	HEK293 tox inconclusive
COc1ccc2nc(C[C@@H]3C[C@@H](C(C)C)[C@H](CNC(=O)Nc4ccc(F)cc4)C=C3C)[nH]c2c1	HEK293 tox 28µM, 3T3 cytotox 40µM
Cc1nn(-c2ccccc2)c2c1C(C1CC1)N(C1CCN(C(=O)c3ccccc3)C1)C2=O (centres undefined)	HEK293 tox inconclusive, 3T3 cytotox 14µM (no result: GPT2 inhibitor, FLuc inh, NPR1 antag)
CCc1noc(-c2cn(C3CCN(C(=O)c4ccc(C)cc4)C3)nn2)n1 (centres undefined)	none
O=C(NC1CCN(Cc2cccc(-c3cccs3)c2)CC1)C1CCCC1	none (no result: FLuc inh, NPR1 antag)
Fc1ccc(CN2CCNc3cc(Nc4ccccc4)ncc3C2)cc1F	HEK293 tox 22.4µM, 3T3 cytotox 39.8µM
CCCCN(CCC(=O)NCCc1ccccc1)C(=O)c1cc(C)oc1C	HEK293 tox 14µM, NPR1 antag inconclusive, 3T3 cytotox 35µM
CCOc1ccc(CC(=O)NC2CCN(c3cc(-c4cccs4)[nH]n3)C2)cc1 (centres undefined)	HEK293 tox 44.7µM, GPT2 inhibitor inconclusive, 3T3 cytotox 15.8µM
COc1ccc(-c2cc(-c3ccc(F)cc3OC)cn3cncc23)cc1	HEK293 tox inconclusive, GPT2 inhibitor inconclusive, 3T3 cytotox inconclusive
CC(C)(Oc1nn(Cc2cccc(Cl)c2)c2ccccc12)C(=O)NC1CCOCC1	HEK293 tox 89µM, 3T3 cytotox inconclusive
O=C(c1ccncc1)N1CCC2(CC1)NCCc1c2[nH]c2ccccc12	none
C[C@@]12CO[C@@H](COc3ccccc3)O[C@@H]1CC[C@]1(C)C2CC[C@@H](O)[C@H]1CC(=O)NCc1cc(F)cc(F)c1 (some centres undefined)	HEK293 tox 28µM, NPR1 antag inconclusive, 3T3 cytotox inconclusive
CSCCC(=O)N1CCCC1C(=O)Nc1ccccc1Oc1cccnc1 (centres undefined)	none
CN(CC(O)COc1cccc(CNCCc2ccc(F)cc2)c1)C1CCCCC1 (centres undefined)	HEK293 tox 18µM, GPT2 inhibitor inconclusive, 3T3 cytotox inconclusive
O=C(NCc1cccnc1)c1cc(CN2CCC(Cc3ccccc3)CC2)on1	3T3 cytotox 31.6µM
CC(=O)NCCNC[C@@H]1C=C(C)[C@H](Cc2nnc(-c3ccc(C)cc3)o2)C[C@H]1C(C)C	HEK293 tox 56µM, 3T3 cytotox 40µM
O=C(CCc1conc1-c1cccc(F)c1)NCc1ccc(F)cc1	HEK293 tox inconclusive, FLuc inh 45µM, 3T3 cytotox inconclusive
Cc1ccc(-c2cc3c(=O)n(CCNC(=O)c4cc(C5CC5)[nH]n4)ccn3n2)c(C)c1	HEK293 tox inconclusive, FLuc inh 1.26µM, NPR1 antag inconclusive
Cc1ccc(C(=O)N2CCC(N3C(=O)c4c(c(C)nn4-c4ccccc4)C3C3CC3)C2)cc1 (centres undefined)	HEK293 tox 25µM, 3T3 cytotox 18µM (no result: GPT2 inhibitor, FLuc inh, NPR1 antag)
CCCCn1c(=O)c(C(=O)N2CCN([S+](C)(=O)[O-])CC2)nc2cccnc21	none (no result: FLuc inh, NPR1 antag)
COc1ccc(Nc2ccnc(N3CCN(C(=O)c4cccc(Cl)c4)CC3)n2)cc1	HEK293 tox 28.2µM, 3T3 cytotox 28.2µM (no result: FLuc inh, NPR1 antag)
C=CCNC(=O)c1cnn2c1CN(C(=O)c1ccccc1F)CC2	HEK293 tox inconclusive (no result: FLuc inh, NPR1 antag)
CC(C)NC(=O)c1ccnc(-c2nnc3ccc(Nc4ccccc4)nn23)c1	HEK293 tox inconclusive, 3T3 cytotox inconclusive
COc1ccc(OC)c(C(O)Cn2ccn3nc(-c4cccs4)cc3c2=O)c1 (centres undefined)	HEK293 tox 35µM, 3T3 cytotox inconclusive
O=C(NCCc1ccccc1)c1c[nH]c2ncccc12	FLuc inh 20µM
Cc1nccn1CCCC(=O)NC1CC(c2nnc(CO)n2C2CC2)C1 (centres undefined)	none
CN(c1ccccc1)c1cc(=O)c2ccnc(NCCc3ccccn3)c2o1	HEK293 tox inconclusive, 3T3 cytotox 25µM
Cc1ccccc1C(=O)N1CCCN(c2cc(-c3ccc(Cl)cc3)[nH]n2)CC1	HEK293 tox inconclusive, NPR1 antag inconclusive, 3T3 cytotox inconclusive
Cc1noc(C)c1CN1CCNc2cc(-c3ccccc3)ncc2C1	HEK293 tox inconclusive, FLuc inh 63µM, 3T3 cytotox inconclusive
COCc1cc(CC2(NCc3ccc(N(C)C)cc3)COC2)no1	none
C[C@H]1CCCN1C(=O)c1nnc(CNCCCn2ccnc2)n1-c1ccccc1	3T3 cytotox inconclusive
Cc1cnn(CC(=O)N2C[C@@H](COCC3CC3)[C@H](c3ccccn3)C2)c1	none
CC(C)CCNC(=O)N1CCC2(CC1)CN(C(C)C)C2c1ccccc1 (centres undefined)	none (no result: FLuc inh, NPR1 antag)
Cn1cc(-c2cnc(Nc3cccc(C(F)(F)F)c3)c3c2CCO3)cn1	HEK293 tox inconclusive, FLuc inh inconclusive, NPR1 antag inconclusive, 3T3 cytotox inconclusive
CCCCCC(=O)N[C@H]1C[C@@H](Cc2cc(COC(=O)CCCCC)on2)C1(C)C	HEK293 tox inconclusive
CC(=O)O[C@H]1[C@H](O[C@H]2[C@@H]3C=CO[C@@H](O[C@@H]4O[C@H](CO)[C@@H](O)[C@H](O)[C@H]4O)[C@@H]3[C@@]3(CO)O[C@@H]23)O[C@@H](C)[C@H](OC(=O)/C=C/c2ccccc2)[C@H]1OC(=O)/C=C/c1ccccc1	none (no result: HEK293 tox, FLuc inh, NPR1 antag, 3T3 cytotox)
O=C(NCc1ccccc1)C1CN(c2ccnc3ccnn23)C1	HEK293 tox inconclusive, 3T3 cytotox inconclusive (no result: FLuc inh, NPR1 antag)
COc1ccccc1CC(=O)NCc1nnc2cc(-c3nc(C(C)C)no3)ccn12	none
CCc1ccc(S(=O)(=O)N2CC(c3nc(Cc4ccccc4)no3)C2)cc1	HEK293 tox inconclusive, NPR1 antag inconclusive, 3T3 cytotox inconclusive
COc1ccc(-c2cn3cc(C(=O)N4CCCC4)nc3c(=O)n2CC2CC2)c(F)c1	HEK293 tox 31.6µM, GPT2 inhibitor inconclusive, 3T3 cytotox 31.6µM
O=C(NCc1nnc2cc(-c3nc(C4CC4)no3)ccn12)c1ccccc1	HEK293 tox inconclusive
COc1cc(F)ccc1-c1nc(N2CCOCC2)cc2c1CN(c1ccccc1)C2=O	HEK293 tox inconclusive, FLuc inh 70.8µM
N#Cc1ccc(C(=O)N2CCCN(c3cc(-c4ccc(Cl)cc4)[nH]n3)CC2)cc1	HEK293 tox 28.2µM, NPR1 antag inconclusive, 3T3 cytotox inconclusive
